Consider 9 compounds from PubChem BioAssay.

Calls of active or inactive are those of the source.

Assay [1] can be described thus: optical density shifts of acrAB sulA E. coli – strain DRC41, OD650, 48 h, E. coli filamentation inducer project, primary screen (AID 1152).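 Also: E. coli MC1000 strain DRC41 lacking acrAB efflux pump and sulA.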 The settings on record: higher = more signal, called active from +8 up or from −8 down.
A short description of assay [2]: probe aLefty1 binding on compound microarray – biochemical, small-molecule microarray, 635/667 nm fluorescence, primary screen (AID 1153).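 Also: score merges spot fluorescence with signal-to-noise ratio from the scanned slide images.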 Conditions: higher = more signal.
A short description of assay [3]: plasmodial surface anion channel blockers, osmotic lysis – cell-based, P. falciparum Indochina, OD700, 1 h, primary screen (AID 1154). Conditions: P. falciparum Indochina infected RBC osmotic lysis, higher = more signal, called active from +8 up or from −8 down.
Assay [4] is described as follows: plasmodial surface anion channel blockers, osmotic lysis – cell-based, P. falciparum Indochina, OD700, 2 h, primary screen (AID 1155).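 Also: lysis reports solute entry through the parasite surface anion channel PSAC.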 The settings on record: P. falciparum Indochina infected erythrocytes, higher = more signal, called active from +8 up or from −8 down.
Assay [5] can be described thus: changes in parasitized red cell lysis, either direction – P. falciparum Indochina, OD700, 3 h, PSAC antagonist project, primary screen (AID 1156). Conditions: P. falciparum-infected erythrocytes, osmotic lysis, higher = more signal, called active from +8 up or from −8 down.
A short description of assay [6]: plasmodial surface anion channel blockers, osmotic lysis – cell-based, P. falciparum Indochina, OD700, 18 h, primary screen (AID 1157). The settings on record: P. falciparum Indochina infected erythrocytes, osmotic lysis OD700, 18 h; higher = more signal, called active from +8 up or from −8 down.
Assay [7] can be described thus: S6 kinase pathway phospho-S6 level changes – cell-based, A549, cytoblot, luminescence, serum-stimulated, primary screen (AID 1158).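 Also: serum-stimulated A549 lung adenocarcinoma cells; signal is phosphorylated S6 detected by cytoblot immunostaining with HRP secondary.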 The settings on record: 5 h, higher = more signal.
Assay [8] addresses NADPH oxidase 2 (Homo sapiens) (UniProt P04839). The assay can be described thus: compounds shifting NOX2 Amplex Red fluorescence – cell-based, HEK293-NOX2, PMA-stimulated, NOX inhibitor project, primary screen (AID 1159). Also: test concentration not given here. The settings on record: 45 min, higher = more signal, called active from +8 up or from −8 down.
For assay [9], the target named is NADPH oxidase 4 (Homo sapiens) (UniProt Q9NPH5). The experiment in a line: compounds shifting NOX4 Amplex Red fluorescence – cell-based, HEK293-NOX4, tetracycline-induced, NOX inhibitor project, primary screen (AID 1160). The settings on record: HEK293-NOX4, Amplex Red H2O2 fluorescence, 45 min; higher = more signal, called active from +8 up or from −8 down.
The target in assay [10] is NADPH oxidase 5 (Homo sapiens) (UniProt Q96PH1). The experiment in a line: compounds shifting NOX5 Amplex Red fluorescence – cell-based, HEK293-NOX5, NOX inhibitor project, primary screen (AID 1161). The settings on record: HEK293-NOX5, ionomycin, 45 min, higher = more signal.
Assay [11] can be described thus: compound effects on lung adenocarcinoma cell viability – A549, calcein-AM fluorescence, 48 h, basal, profiling panel (AID 1162). Also: test concentration not given here. The settings on record: higher = more signal.
Assay [12] can be described thus: compound effects on differentiated 3T3-L1 adipocyte viability – cell-based, 3T3-L1 adipocytes, calcein-AM fluorescence, 48 h, basal, profiling panel (AID 1163). Also: test concentration not given here. The settings on record: 3T3-L1 adipocytes viability, higher = more signal.
Assay [13] can be described thus: compound effects on hepatocellular carcinoma cell viability – HepG2, calcein-AM fluorescence, 48 h, basal, profiling panel (AID 1164). Also: test concentration not given here. Conditions: higher = more signal.
Assay [14] can be described thus: compound effects on multiple myeloma cell viability – MM1S, calcein-AM fluorescence, 48 h, basal, profiling panel (AID 1165).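 Also: viability of MM1S multiple myeloma cells under basal unstimulated conditions; test concentration not given here.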 The settings on record: higher = more signal.
The nature of assay [15]: calcein-AM signal in unstimulated myeloma cells – cell-based, calcein-AM fluorescence, 48 h, PK04 Diversity Set, profiling panel (AID 1166).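 Also: cells grown under basal conditions without added stimulus; test concentration not given here.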 The settings on record: RPMI8226 myeloma viability, higher = more signal.
Assay [16] can be described thus: JC-1 mitochondrial signal, unstimulated HepG2 cells – cell-based, JC-1 fluorescence, 24 h, 100 nL compound, profiling panel (AID 1167). Also: test concentration not given here. Conditions: HepG2 mitochondrial potential, higher = more signal.
Assay [17] in a line: JC-1 mitochondrial signal, unstimulated adipocytes – cell-based, JC-1 fluorescence, 3T3-L1 adipocytes, 24 h, 100 nL compound, profiling panel (AID 1168). Also: test concentration not given here. The settings on record: JC-1 mitochondrial fluorescence, higher = more signal, called active from +8 up or from −8 down.
The nature of assay [18]: JC-1 mitochondrial signal, unstimulated myeloma cells – cell-based, JC-1 fluorescence, RPMI8226, 24 h, 100 nL compound, profiling panel (AID 1169). Also: test concentration not given here. Conditions: JC-1 mitochondrial potential fluorescence, higher = more signal.
The nature of assay [19]: JC-1 mitochondrial signal, unstimulated MM1S myeloma – cell-based, JC-1 fluorescence, 24 h, 100 nL compound, profiling panel (AID 1170). Also: test concentration not given here. Conditions: MM1S mitochondrial potential, higher = more signal.
The nature of assay [20]: resazurin metabolic signal in A549 cells – cell-based, resazurin fluorescence, 24 h, PK04 Diversity Set, profiling panel (AID 1171). Also: test concentration not given here. The settings on record: A549 viability, higher = more signal, called active from +8 up or from −8 down. A general note: The colour change of resazurin is a common sign of viable cells or microbes.

NADPH oxidase 4 (Homo sapiens), sequence (Q9NPH5 whole entry, looked up): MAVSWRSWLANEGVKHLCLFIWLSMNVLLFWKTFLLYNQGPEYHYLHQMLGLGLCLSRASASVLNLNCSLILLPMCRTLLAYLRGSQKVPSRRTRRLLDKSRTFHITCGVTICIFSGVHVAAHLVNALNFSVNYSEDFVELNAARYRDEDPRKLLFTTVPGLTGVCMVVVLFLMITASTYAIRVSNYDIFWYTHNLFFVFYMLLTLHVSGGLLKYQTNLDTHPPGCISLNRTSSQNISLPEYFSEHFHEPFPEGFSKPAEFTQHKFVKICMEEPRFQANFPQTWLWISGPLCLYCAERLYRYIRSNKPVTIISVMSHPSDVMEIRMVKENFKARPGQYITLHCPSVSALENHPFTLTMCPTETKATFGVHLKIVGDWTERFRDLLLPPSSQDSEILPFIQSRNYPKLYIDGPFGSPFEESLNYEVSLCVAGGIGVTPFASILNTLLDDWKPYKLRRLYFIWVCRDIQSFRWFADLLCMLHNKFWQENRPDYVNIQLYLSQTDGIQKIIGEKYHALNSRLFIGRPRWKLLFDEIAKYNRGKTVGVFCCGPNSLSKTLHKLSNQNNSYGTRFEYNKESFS
NADPH oxidase 5 (Homo sapiens), sequence (Q96PH1 whole entry, looked up): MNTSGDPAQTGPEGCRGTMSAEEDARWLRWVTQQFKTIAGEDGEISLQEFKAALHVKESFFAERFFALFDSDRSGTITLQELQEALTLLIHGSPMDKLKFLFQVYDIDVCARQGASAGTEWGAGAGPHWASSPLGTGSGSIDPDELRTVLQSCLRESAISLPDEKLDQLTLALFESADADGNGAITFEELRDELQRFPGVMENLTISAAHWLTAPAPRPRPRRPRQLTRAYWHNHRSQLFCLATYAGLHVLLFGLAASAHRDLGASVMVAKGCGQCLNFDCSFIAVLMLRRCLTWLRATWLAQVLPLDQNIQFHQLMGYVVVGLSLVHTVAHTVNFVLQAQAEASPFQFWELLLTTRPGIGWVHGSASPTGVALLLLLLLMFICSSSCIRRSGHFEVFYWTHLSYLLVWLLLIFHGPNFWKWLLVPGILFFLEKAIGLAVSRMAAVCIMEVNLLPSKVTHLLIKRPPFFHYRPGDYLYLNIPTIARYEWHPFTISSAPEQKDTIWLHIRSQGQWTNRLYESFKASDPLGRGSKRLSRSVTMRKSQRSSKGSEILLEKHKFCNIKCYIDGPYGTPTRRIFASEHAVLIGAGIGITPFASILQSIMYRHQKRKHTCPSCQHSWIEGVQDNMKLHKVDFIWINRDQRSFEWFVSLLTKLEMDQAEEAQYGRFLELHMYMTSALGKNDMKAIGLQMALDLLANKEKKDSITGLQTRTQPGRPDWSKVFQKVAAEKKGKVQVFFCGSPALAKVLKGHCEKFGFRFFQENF
NADPH oxidase 2 (Homo sapiens), sequence (P04839 whole entry, looked up): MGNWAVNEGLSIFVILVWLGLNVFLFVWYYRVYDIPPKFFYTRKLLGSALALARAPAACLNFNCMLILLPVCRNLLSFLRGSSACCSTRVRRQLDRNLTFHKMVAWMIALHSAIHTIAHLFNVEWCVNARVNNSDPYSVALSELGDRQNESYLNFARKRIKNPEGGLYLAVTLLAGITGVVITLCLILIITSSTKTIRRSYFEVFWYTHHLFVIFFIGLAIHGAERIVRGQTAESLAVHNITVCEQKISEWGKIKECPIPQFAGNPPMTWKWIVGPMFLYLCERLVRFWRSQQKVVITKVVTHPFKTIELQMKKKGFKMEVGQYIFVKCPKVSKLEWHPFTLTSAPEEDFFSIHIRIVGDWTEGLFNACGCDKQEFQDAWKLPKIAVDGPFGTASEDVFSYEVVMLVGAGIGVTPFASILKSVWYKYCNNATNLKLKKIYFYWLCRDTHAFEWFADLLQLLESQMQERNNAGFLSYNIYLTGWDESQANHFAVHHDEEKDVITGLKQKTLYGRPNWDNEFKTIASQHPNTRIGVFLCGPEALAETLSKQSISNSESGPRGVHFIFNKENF

With `C=C(C)C(=O)OCC1CN2[C@@H](CC[C@@H](C)[C@@H]2c2ccc(Br)cc2)C(=O)O1` (stereo not given in full), the z-score was -0.949 (inactive) in assay [1]; 3.23 (inactive) in [3]; 0.672 (inactive) in [4]; 0.189 (inactive) in assay [5]; 0.491 (inactive) in assay [6]; -0.48 in [7]. Moreover, the z-score was -0.0685 (inactive) in assay [8]; -0.149 (inactive) in [9]; -0.475 in assay [10]; -0.0348 in [11]; -0.518 in [12]; -0.442 in assay [13]. In addition, the z-score is 0.151 in assay [14]; 0.0247 in [15]; 0.684 in [16]; -0.614 (inactive) in assay [17]; -0.863 in [18]; 0.169 in [19]. Also, the z-score in assay [20] was 0.789 (inactive). Also, the composite z-score in [2] stood at 0.183.

For the compound `CC(C)=CCCC(C)=CCON=C1C[C@@H](O)[C@@H](O)[C@@H]2[C@@H]3C(=O)N(Cc4ccccc4)C(=O)[C@@H]3CC[C@H]12`, the z-score in assay [1] was -0.169 (inactive); in assay [3] it was 4.49 (inactive); in [4], -0.206 (inactive); in [5], 0.957 (inactive); in [6] it was -0.748 (inactive); in assay [7] it was -0.352. The z-score is 1.51 (inactive) in assay [8]; 0.913 (inactive) in assay [9]; -2.3 in assay [10]; -0.424 in assay [11]; 0.753 in assay [12]; -0.908 in [13]. Moreover, the z-score was -0.13 in assay [14]; -1.41 in [15]; 1.66 in assay [16]; -0.468 (inactive) in [17]; 0.394 in assay [18]; -0.0142 in assay [19]. For the same compound, the z-score in [20] is 0.539 (inactive). In assay [2], this compound returned a composite z-score of -0.0197.

Consider `C[C@@H]1NC(=O)[C@@H](C)COC(=O)[C@H](C)NC(=O)[C@@H](C)COC1=O`, for which the z-score in assay [1] is -2.21 (inactive); in assay [3], 0.116 (inactive); in assay [4] it was -0.334 (inactive); in assay [5], -0.172 (inactive); in assay [6] it was -1.15 (inactive); in assay [7], 0.35. Further, the z-score in assay [8] is -0.0632 (inactive); in assay [9], -1.11 (inactive); in [10], 0.136; in assay [11] it was -0.838; in assay [12], 1.19; in assay [13], 0.1. Also, the z-score in assay [14] is -0.426; in assay [15], -0.604; in assay [16] it was 0.503; in assay [17] it was 0.42 (inactive); in assay [18], 0.0799; in [19], 0.307. Moreover, the z-score in assay [20] is 0.228 (inactive). The compound also had a composite z-score in assay [2] of -0.248.

In the case of `CCN1C(=O)[C@H]2[C@H]3[C@H](O)[C@H](O)CC(=NOCC(C)C)[C@@H]3CC[C@H]2C1=O`, the z-score was -1.87 (inactive) in [1]; 0.344 (inactive) in [3]; 0.365 (inactive) in [4]; 0.456 (inactive) in [5]; 0.379 (inactive) in assay [6]; -0.126 in [7]. The z-score was 0.603 (inactive) in assay [8]; 0.324 (inactive) in assay [9]; -0.654 in [10]; -0.556 in assay [11]; -0.0239 in assay [12]; -0.308 in assay [13]. Besides, the z-score in assay [14] was -0.181; in [15], 0.922; in assay [16], -0.501; in [17], -0.769 (inactive); in assay [18] it was 0.788; in assay [19] it was 0.0483. The z-score in assay [20] was -0.0226 (inactive). Besides, in assay [2], the composite z-score is -0.245.

As for `CC(C)(C)N1C(=O)[C@H]2[C@H]3[C@H](O)[C@H](O)CC(=O)[C@H]3CC[C@H]2C1=O`, the z-score in assay [1] was -0.714 (inactive); in assay [3], -0.0882 (inactive); in assay [4] it was 0.499 (inactive); in assay [5], -0.933 (inactive); in assay [6], 0.183 (inactive); in [7], 1.23. The z-score is 1.22 (inactive) in [8]; -1.36 (inactive) in [9]; 0.0957 in assay [10]; -0.568 in assay [11]; 0.372 in assay [12]; 0.258 in assay [13]. The z-score in assay [14] was -1; in assay [15], -0.27; in assay [16], 0.192; in [17] it was -0.445 (inactive); in assay [18], 0.651; in assay [19], -0.512. For the same compound, in [20], the z-score was -0.644 (inactive). The same compound had a composite z-score in assay [2] of -0.144.

Take `CC(=O)O[C@H]1C2=CO[C@H](C)[C@H]3[C@H]4C5=C([C@H](O)[C@H]6O[C@H]6C5=O)[C@H](OC4C)[C@@]23C(=O)[C@@H]2O[C@@H]21` (stereo not given in full): the z-score is -0.16 (inactive) in assay [1]; -0.312 (inactive) in assay [3]; -0.431 (inactive) in [4]; 0.128 (inactive) in assay [5]; 0.1 (inactive) in [6]; -1.05 in [7]. The z-score in [8] was -0.717 (inactive); in assay [9], -0.891 (inactive); in assay [10] it was -0.242; in [11] it was -1.7; in [12], -0.827; in assay [13], -3.46. For the same compound, the z-score in assay [14] is -3.43; in [15], -3.37; in [16] it was -3; in assay [17], 0.12 (inactive); in assay [18] it was -0.871; in [19], -2.88. For the same compound, the z-score in assay [20] was -2.43 (inactive). This compound also came in with a composite z-score in [2] of -0.0477.

For `CCc1cc2c(nc1CC)CCN(CCC(C)=NOC[C@H]1O[C@H](c3ccccc3)C=C[C@@H]1Oc1ccc(OC)cc1)C2`, the z-score in [1] is -0.563 (inactive); in assay [3], 6.37 (inactive); in [4] it was -0.735 (inactive); in assay [5], 2.37 (inactive); in assay [6], -1.62 (inactive); in assay [7], 1.18. Further, the z-score in assay [8] is -1.83 (inactive); in assay [9], -0.845 (inactive); in assay [10], -2.68; in assay [11] it was -0.67; in assay [12], 0.765; in assay [13], -0.106. The z-score was -2.03 in [14]; -2.35 in assay [15]; 5.61 in [16]; -1.1 (inactive) in assay [17]; -0.0846 in [18]; 0.0581 in assay [19]. The z-score in assay [20] was 0.364 (inactive). In assay [2], this compound had a composite z-score of -0.0003.

For `O=C1CCCC=C1C(O)CCCCBr` (stereo not given), the z-score was 0.549 (inactive) in assay [1]; 3.79 (inactive) in [3]; 1.15 (inactive) in assay [4]; 1.02 (inactive) in assay [5]; 0.759 (inactive) in [6]; 0.231 in assay [7]. Further, the z-score in [8] is -0.772 (inactive); in assay [9], 0.241 (inactive); in assay [10], -0.921; in [11], -1.75; in assay [12], 0.593; in assay [13], -4.6. In addition, the z-score was -3.52 in assay [14]; -3.71 in assay [15]; -0.504 in assay [16]; 0.482 (inactive) in [17]; -0.967 in assay [18]; -3.04 in [19]. In addition, the z-score in [20] is -2.06 (inactive). Further, the composite z-score in assay [2] is 0.155.

`O=C1C[C@@H](O)[C@@H](O)[C@@H]2[C@@H]3C(=O)N(C[C@@H]4CCCO4)C(=O)[C@@H]3CC[C@@H]12`: the z-score is 0.668 (inactive) in assay [1]; 0.786 (inactive) in [3]; -0.191 (inactive) in assay [4]; 1 (inactive) in assay [5]; -0.0672 (inactive) in assay [6]; 0.381 in assay [7]. For the same compound, the z-score is -1.38 (inactive) in [8]; 0.529 (inactive) in [9]; 0.624 in [10]; 0.708 in assay [11]; -0.378 in assay [12]; 1.12 in [13]. Besides, the z-score is 0.107 in [14]; -1.06 in assay [15]; 1.29 in assay [16]; -0.248 (inactive) in assay [17]; -0.407 in assay [18]; 0.345 in assay [19]. The z-score in assay [20] is -0.582 (inactive). Further, the composite z-score in assay [2] was -0.284.
